The panel holds about 83,000 compounds, 20% with a hit somewhere; the sample as a whole holds those more often.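 A percent growth of 40 corresponds to 60% growth inhibition; 0 means no net growth; -100 means all cells died. Active threshold: below 10.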 A number with no mark means an inactive call. The source made the active and inactive calls.

Holding throughout (experiment): NCI-60 one-dose screen, 48 h (100 = growth as untreated, 0 = no growth, -100 = all killed)
The subject of assay [1] is K-562 leukemia. Particulars: 10 µM unless noted.
Assay [2] concerns RXF 393 renal. The following applies: 10 µM unless noted.
The test system of assay [3] is SF-295 CNS. Particulars: 10 µM unless noted.
Assay [4] has as its system UACC-257 melanoma. Particulars: 10 µM unless noted.
For assay [5], the system named is HCT-15 colon. The following applies: 10 µM.
The test system of assay [6] is UACC-62 melanoma. Particulars: 10 µM unless noted.
In assay [7] the test system is LOX IMVI melanoma. The following applies: 10 µM unless noted.
Assay [8] concerns SK-MEL-2 melanoma. The following applies: 10 µM unless noted.
The test system of assay [9] is TK-10 renal. The following applies: 10 µM unless noted.
The test system of assay [10] is ACHN renal. Particulars: 10 µM unless noted.
Assay [11] relates to A498 renal. The following applies: 10 µM unless noted.
The test system of assay [12] is HL-60(TB) leukemia. The following applies: 10 µM unless noted.
Assay [13] concerns MOLT-4 leukemia. The following applies: 10 µM.
Assay [14] deals with OVCAR-8 ovarian. The following applies: 10 µM unless noted.
For assay [15], the system named is OVCAR-4 ovarian. The following applies: 10 µM unless noted.
In assay [16] the test system is NCI/ADR-RES ovarian. Particulars: 10 µM unless noted.
Assay [17] deals with T-47D breast. Particulars: 10 µM unless noted.
The test system of assay [18] is BT-549 breast. The following applies: 10 µM.
Assay [19] deals with HCC-2998 colon. Particulars: 10 µM unless noted.
Assay [20] relates to MALME-3M melanoma. Particulars: 10 µM unless noted.

Take `NC(Cc1ccc(O)cc1)C(=O)N/N=C/c1ccc(N(CCCl)CCCl)cc1` (stereo not given): the growth in assay [1] is 41.3%; in [2], 95.3%; in assay [3], 48.5%; in assay [4], 93.6%; in assay [5], 85.8%; in assay [6], 31.4%. In addition, the growth in assay [7] is 44.4%; in assay [8] it was 72.8%; in assay [9] it was 115%; in assay [10], 75.1%; in [11], 82.3%; in [12], 8.82% (active). For the same molecule, the growth in [13] is 29.8%; in assay [14], 80.5%; in [15], 90.6%; in assay [16], 78.4%; in [17] it was 79.2%; in assay [18] it was 73.3%. Besides, the growth in assay [19] was 87.2%.

`O=C(CC1(O)C(=O)Nc2ccc(F)cc21)c1ccc(C(=O)NCC2CCC3(CC2)OOC2(CCCCC2)OO3)cc1` (stereo not given): the growth in assay [1] was 14.9%; in assay [20], -35.8% (active); in assay [2], 59.4%; in assay [3] it was 79.3%; in assay [4] it was 70.4%; in [5], 74.1%. Moreover, the growth in assay [6] is 73.4%; in assay [7], 39.1%; in assay [10], -25.2% (active); in assay [11], 65%; in [12], -64.2% (active); in assay [13] it was 22.5%. For the same molecule, the growth in assay [14] was 19.7%; in assay [15], 65.6%; in assay [16] it was 80%; in [17], 29.6%; in assay [18], 78%; in [19] it was 113%.

`Nc1cccc2c1Oc1ccccc1O2`: the growth in [1] was 96.4%; in assay [20] it was 97.3%; in [2] it was 145%; in assay [3] it was 119%; in assay [4], 102%; in [5], 102%. The growth in assay [6] was 88.1%; in assay [7], 93.1%; in [8] it was 98%; in assay [9], 115%; in assay [10] it was 99.2%; in [11], 118%. Besides, the growth is 107% in assay [12]; 103% in assay [13]; 104% in assay [14]; 115% in assay [15]; 113% in assay [16]; 115% in assay [17]. For the same molecule, the growth in assay [18] was 104%; in assay [19], 109%.

On to `O=C1NC(=O)C(=Cc2cn(Cc3ccccc3)c3ccccc23)C(=O)N1`, for which the growth in assay [1] was 63.5%; in [20], 109%; in assay [2], 86.9%; in assay [3], 37.2%; in assay [4], 34.2%; in assay [5] it was 93.8%. The growth in [6] is 40.6%; in assay [7] it was 83.4%; in assay [8], 105%; in [9] it was 28.8%; in assay [10], 92.7%; in assay [11], -72.6% (active). For the same molecule, the growth is 96.3% in assay [12]; 132% in [13]; 81.1% in assay [14]; 68.3% in assay [15]; 106% in assay [16]; 55.9% in assay [17]. Moreover, the growth was 77.6% in assay [18] and 70.2% in [19].

As to `CCCCCCCCCCOc1ccc(C(=O)Oc2ccc(CSP3(=O)OCC4OC(n5ccc(=O)[nH]c5=O)C(F)C4OP(=O)(O)OCC4OC(n5cnc6c(N)ncnc65)C(F)C4O3)cc2)cc1` (stereo not given), the growth in assay [1] was 66.1%; in assay [20], 110%; in assay [2], 72.6%; in [3], 105%; in assay [4] it was 21.3%; in assay [5], 105%. The growth was 111% in [6]; 85.3% in [7]; 76.3% in [8]; 92% in assay [9]; 6.69% (active) in [11]; -12.8% (active) in [12]. Further, the growth in assay [13] is 68.4%; in assay [14] it was 104%; in assay [15] it was 58.8%; in [16], 105%; in [17] it was 96.4%; in [18] it was 87.7%. In addition, the growth in assay [19] is 102%.

Take `CC(=O)N(C)C1=Nc2ccc(Cl)cc2C(c2ccccc2)=[N+]([O-])C1`: the growth was 109% in [1]; 121% in [20]; 109% in assay [2]; 107% in assay [3]; 95.7% in assay [4]; 108% in assay [5]. Moreover, the growth in [6] is 93.7%; in assay [7], 95.4%; in assay [8], 95.8%; in assay [9] it was 102%; in assay [10] it was 98.7%; in assay [11], 106%. Moreover, the growth is 135% in [12]; 101% in assay [13]; 102% in assay [14]; 114% in assay [15]; 111% in [16]; 94.9% in assay [17]. In addition, in assay [18], the growth is 106%.

Regarding `OC1(c2ccccc2F)c2ccccc2C2=NCCN21` (stereo not given), the growth in assay [1] was 88.7%; in assay [20] it was 97.2%; in [2], -10.4% (active); in [3], 91.8%; in assay [4], 111%; in assay [5], 108%. Further, the growth in [6] is 96%; in assay [7] it was 96.9%; in assay [8], 94.6%; in assay [9], 90.4%; in assay [10], 114%; in assay [11], 105%. Further, the growth in assay [12] was 83.8%; in assay [13], 97.7%; in assay [14], 104%; in assay [15] it was 107%; in [16], 86.6%; in [17], 104%. The growth in assay [18] is 110%; in assay [19] it was 100%.

Take `COc1ccccc1N1CCN(CCc2c[nH]c3cc4c(cc23)OCO4)CC1`: the growth was 76.3% in assay [1]; 92% in [20]; 75.8% in [2]; 41% in assay [3]; 56.7% in assay [4]; 68% in assay [5]. Moreover, the growth in assay [6] was 69.2%; in [7] it was 60.4%; in assay [8] it was 57.6%; in assay [9], 89.7%; in [10], 77.7%; in assay [11], 108%. Moreover, the growth in assay [12] was 64.8%; in assay [13], 84.7%; in [14], 88.4%; in assay [15], 99.2%; in [16], 86%; in assay [17], 83.1%. For the same molecule, the growth in assay [18] was 84.2%; in [19] it was 92.6%.

Source of the values: PubChem BioAssay (NCI).
